Screens: PubChem BioAssay, several laboratories
This is one part of a sample in which hits are shown more often than they occur.
EphB4 ephrin blk – antagonists of human EphB4-ephrin-B2 interaction; inhibition, % at 7 µM; EphB4 LBD / TNYL-RAW-Alexa532 peptide, fluorescence polarization; actives 0.15% (n = 97,000); AID 720;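 active = inhibition above the screen-wide mean inhibition plus 3 SD, cut at about 15% in these data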;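 also: 0% = DMSO wells and 100% = excess unlabeled TNYL-RAW peptide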
DAT uptake mod – changed human dopamine transporter uptake under cocaine IC80. actives 1.3% (n = 110,000). AID 449768. LLC-PK1 hDAT cells, [14C]-dopamine uptake with cocaine IC80; actives deviate in either direction. B-score at 10 µM. Q01959;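 active = Z score or B-score, a plate-position-corrected score, falls beyond the plate's 99.7% confidence bounds, in either direction; inactive = both scores lie inside the 99.7% bounds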;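 also: scored against the spread of the other compound wells on the same plate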
D1 mod – D1 dopamine receptor (human) allosteric modulation. P21728. HEK293 D1, CRE-luciferase, dopamine EC30 potentiation; actives deviate in either direction. B-score at 10 µM. actives 5.9% (n = 58,000);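 active = luminescence count or its row- and column-corrected plate score outside the 99.7% band of the plate's sample wells, on either side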
Target sequence (P21728 whole entry, looked up): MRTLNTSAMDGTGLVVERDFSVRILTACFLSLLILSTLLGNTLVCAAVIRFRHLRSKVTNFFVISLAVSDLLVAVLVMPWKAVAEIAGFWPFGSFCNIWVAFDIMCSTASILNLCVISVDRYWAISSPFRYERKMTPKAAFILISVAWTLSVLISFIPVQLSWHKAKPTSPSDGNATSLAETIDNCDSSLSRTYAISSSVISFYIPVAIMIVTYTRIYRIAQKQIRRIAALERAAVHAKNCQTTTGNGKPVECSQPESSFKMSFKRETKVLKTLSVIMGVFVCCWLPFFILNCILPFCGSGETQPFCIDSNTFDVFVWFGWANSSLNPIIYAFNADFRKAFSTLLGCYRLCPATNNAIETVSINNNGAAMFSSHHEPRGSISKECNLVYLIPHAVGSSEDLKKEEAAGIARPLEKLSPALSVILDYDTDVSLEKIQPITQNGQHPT
Active calls of the source: *; x = not tested or not shown.

SMILES	EphB4 ephrin blk	DAT uptake mod	D1 mod
CC(=O)n1cc([C@H]2C=C(C(=O)N3CCN(Cc4ccccc4)CC3)O[C@@H](OCCCCO)C2)c2ccccc21	x	2.87*	x
Oc1cc(O)c2c(c1)O[C@H](c1ccc(O)c(O)c1)[C@@H](O)C2	x	-0.749	x
COC(=O)c1ccc(C2CC(=O)NC3=C2C(=O)CCC3)cc1 (centres undefined)	6.8	-0.317	-0.139
CCc1nnc(N2C(=O)c3cccc4cccc(c34)C2=O)s1	-2.9	-0.929	x
COc1ccc(C2CC(c3cccs3)=Nc3ccccc3S2)cc1 (centres undefined)	-3.0	-1.34	x
c1ccc(N2CCN(c3ncnc4c3oc3ccccc34)CC2)cc1	-0.5	x	0.642
CN(C)S(=O)(=O)c1cccc(C(=O)OCC(=O)Nc2sccc2C#N)c1	-0.9	0.478	x
CCCCNC(=O)CN1C(=O)NC2(CCCc3ccccc32)C1=O (centres undefined)	10.5	-0.965	x
Cc1nc2ccccc2nc1N1CCOCC1	0.4	-1.18	x
NC(=O)CNC(=O)[C@@H]1CC2(CC(c3cccc(Br)c3)=NO2)CN1C(=O)c1ccc(Br)cc1 (some centres undefined)	-8.6	2.23*	x
CCCNc1nc2c(c(=O)[nH]c(=O)n2C)n1CCCc1ccccc1	-0.5	-0.834	1.06
CN1CCN(c2ccc(NC(=O)COc3ccccc3Cl)cc2)CC1	4.5	0.335	-4.13*
Cc1ccc(NC2=NC3(CCCCC3)N=C(N)N2)c(C)c1	3.1	-0.696	-4.11*
Cc1ccc(-c2nnn(CC(=O)N3CCCc4ccccc43)n2)cc1	2.8	-7.78*	x
O=S1(=O)C=C(Sc2nc3ccccc3s2)c2ccccc21	x	-0.627	-3.71*
O=C(NCC1CC1)c1cc(-c2ccccc2)nn1CC1CC(c2cccc([N+](=O)[O-])c2)=NO1 (centres undefined)	x	0.0256	x
Cc1ccc(C(=O)C(C(=O)/C=C/c2ccccc2)=C2SCCCS2)cc1	-5.9	0.7	x
CCCNC(=S)N1CCC(NC(=O)C2CCCCC2)CC1	0.9	-0.659	x
O=S(=O)(Nc1nc2ccccc2nc1NCc1ccco1)c1ccc(Cl)cc1	4.1	-0.337	-3.51*
COCCNC(=O)CSc1nc2cc(OC)c(OC)cc2c(=O)n1Cc1ccc(OC)cc1	3.0	0.16	1.13
O=C(COC(=O)Cn1c(C(F)(F)F)nc2ccccc21)Nc1ccc2c(c1)OCCO2	-3.2	0.775	x
Cc1ccc(S(=O)(=O)NCCOCCNS(=O)(=O)c2ccc(C)cc2)cc1	3.6	-0.506	0.593
CCOc1ccc(Br)cc1C1NC(=O)c2c(sc3c2CCN(C)C3)N1 (centres undefined)	x	x	-4.6*
COc1ccc2nc(SCC(=O)Nc3ccccc3C)[nH]c2c1	-0.4	0.774	x
Cc1noc(NS(=O)(=O)c2ccc(NC(=O)c3ccoc3C)cc2)c1C	1.4	1.15	-0.442
SMILES	EphB4 ephrin blk	DAT uptake mod	D1 mod
Cc1nnc2n(Cc3ccccc3)c(=O)c3c4c(sc3n12)CCCC4	x	x	6.28*
CCCS(=O)(=O)N1CCc2cc(OC)c(OC)cc2C1	1.6	-8.24*	0.145
O=C(CSCSCC(=O)Nc1ccc2c(c1)OCO2)Nc1ccc2c(c1)OCO2	5.0	-0.362	1.05
O=C(Cn1nc(C(F)(F)F)c2c1CCCC2)Nc1ccc2c(c1)OCO2	3.1	-1.63*	-0.352
CC(Nc1nc(N2CCN(S(C)(=O)=O)CC2)nc2ccccc12)c1ccccc1 (centres undefined)	5.2	0.976	-2.97*
COc1ccc(C2N(c3cc(Cl)ccc3OC)C(=O)C3CCCN32)cc1 (centres undefined)	4.0	-0.573	-0.177
C=CCc1ccc(OCCOCCOc2ccccc2[N+](=O)[O-])c(OC)c1	-2.9	1.21	x
CCN(CC)S(=O)(=O)c1ccc(C(=O)OCCN2C(=O)CCC2=O)cc1	-1.0	x	-4.9*
Cc1nc(Nc2nc3ccccc3o2)nc2c1CCC2	3.3	0.558	-6.07*
Cc1ccc(Cn2nnc3c(=O)[nH]c(C4CCN(S(=O)(=O)c5ccc(F)cc5)CC4)nc32)cc1	x	x	0.00212
Cn1cccc1Cc1nnc(SCC(=O)Nc2ccc(F)cc2F)n1-c1ccc(F)cc1	-4.3	-8.37*	1.03
COCC(=O)Nc1sc2c(c1C(=O)OC)CCCC2	-5.6	-0.156	x
O=C(NCCOC12CC3CC(CC(C3)C1)C2)c1cccc(Br)c1	-1.0	0.018	x
CC(=O)c1c(C(C)=O)c(C)n(NC(=O)c2ccncc2)c1C	0.4	1.32	x
CCOC(=O)c1nnn(-c2nc(OC)nc(N3CCCCC3)n2)c1-c1ccccc1	6.8	2.36	x
ONC(=Nc1ccc(Cl)cc1)c1ccccc1	0.7	-9.65*	x
Cc1cc(S(=O)(=O)NC(C)C)ccc1OCC(=O)N1CCOCC1	3.5	-2.2	x
CCCCNC(=O)C1C2C=CC3(CN(Cc4ccccc4Cl)C(=O)C13)O2 (centres undefined)	16.1*	0.968	x
Cc1ccc(S(=O)(=O)NCCCCCC(=O)N(C)C)cc1	0.5	-0.0146	-4.28*
CC(C)(Oc1ccc(Cl)cc1)C(=O)N/N=C/c1cn[nH]c1-c1ccccc1	5.2	1.57	x
COc1cc(C2C(C(C)=O)=C(O)C(=O)N2c2ccc(C)cc2)ccc1O (centres undefined)	2.2	0.0504	x
CCOC(=O)c1sc(NC(=O)CSc2nnc(C(C)C)n2C)nc1C	1.7	1.1	x
CCCCn1nnnc1SCC(=O)NNC(=O)C1CCCCC1	-12.9	-1.03	x
N#Cc1c(N)nc(SCC(=O)NC2CCCCC2)c(C#N)c1-c1ccc(Cl)cc1	-7.8	0.342	0.382
O=C(NCc1ccco1)c1nnc(Cc2ccc(F)cc2)o1	x	-0.705	x
SMILES	EphB4 ephrin blk	DAT uptake mod	D1 mod
O=C(Nc1ccc2c(c1)OCO2)c1cccc(F)c1	0.0	1.35	0.233
O=C(NCC1CCCO1)C1CCCN1C(=O)NC1CCCCC1 (centres undefined)	6.6	-0.476	-0.0055
CCOC(=O)CSc1nnc2n(C3CCCCC3)c(=O)c3c4c(sc3n12)CCCC4	x	0.111	x
Cc1ccc2c(c1)nnn2C1CCN(C(=O)C2CCCCC2)CC1	x	-0.311	x
CC(C)(C)NC(=O)CSC(=Nc1ccc(F)cc1)NC#N	-5.3	-0.707	x
c1ccc(Cc2nnc3sc(-c4ccc5c(c4)OCO5)nn23)cc1	-5.6	0.0724	6.21*
COc1ccc(NC(=O)C(C)NS(=O)(=O)c2ccc(NC(C)=O)cc2)cc1Cl (centres undefined)	4.5	-0.0745	-0.471
NNC(=O)c1cc2c(s1)CCCCCC2	5.6	-0.659	x
Cc1cc(NCCCN2CCOCC2)n2ncc(-c3ccc(Cl)cc3)c2n1	2.2	-0.257	-1.37
C(=N\N1CCN(Cc2ccccc2)CC1)/c1cccs1	-9.3	-0.652	x
Cn1cc(S(=O)(=O)N2CCN(c3cccc(C(F)(F)F)c3)CC2)c(=O)n(C)c1=O	0.6	-1.28	-0.44
O=C([C@H](Cc1ccc(O)cc1)n1cc(CCO)nn1)N1CCNCC1	x	-0.25	x
CCCOC(=O)c1ccc(OCC(O)Cn2c(C)nc3ccccc32)cc1 (centres undefined)	x	-0.153	-3.24*
CC(C)Oc1ccc(C2CC(=O)NC3=C2C(=O)CCC3)cc1 (centres undefined)	-6.0	-0.109	-5.39*
CCCC[C@@H]1CNC(=S)N1CCCC	x	-0.717	x
Cc1nc2ccccn2c1-c1csc(NCc2ccco2)n1	3.2	-0.421	-3.28*
